# Measured values taken from PubChem BioAssay (NCI).
# Compounds without any hit were thinned out: in the full panel of roughly 83,000, 20% have a hit.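 In brief: 96-well plates, 48 h treatment, single concentration, percent growth endpoint.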 Values without a mark were called inactive. Activity calls are given as the source filed them. The calls were made as follows: active = growth percent below 10; inactive = the rest. Where a SMILES comes first, the peptide text is derived from it. Bridges are numbered along the chain shown (N, C = ends). [ ]: non-standard residue; d: D form. The star is where a group is joined. ξ: configuration not given here. ξNMePhe(4-NMe2) = CNC(Cc1ccc(N(C)C)cc1)C(=O)O; Picolinoyl(3-OH) = O=C(c1ncccc1O)*; ξPip(4-oxo) = O=C1CCNC(C(=O)O)C1; Phg = N[CH](C(=O)O)c1ccccc1; Abu = CC[CH](N)C(=O)O
# Tests used:
# Assay in all cases: NCI-60 one-dose screen, 48 h (100 = growth as untreated, 0 = no growth, -100 = all killed)
# SK-MEL-2 melanoma = conditions: 10 µM
# EKVX NSCLC = conditions: 10 µM
# SN12C renal = conditions: 10 µM
# UO-31 renal = conditions: 10 µM
# TK-10 renal = conditions: 10 µM unless noted
# ACHN renal = conditions: 10 µM
# CAKI-1 renal = conditions: 10 µM
# A498 renal = conditions: 10 µM
# CCRF-CEM leukemia = conditions: 10 µM
# MOLT-4 leukemia = conditions: 10 µM
SMILES,growth (SK-MEL-2 melanoma),growth (EKVX NSCLC) [%],growth (SN12C renal),growth (UO-31 renal),growth (TK-10 renal),growth (ACHN renal),growth (CAKI-1 renal),growth (A498 renal) [%],growth (CCRF-CEM leukemia),growth (MOLT-4 leukemia)
N#CCc1ccc([N+](=O)[O-])cc1,107%,97.8,101%,72.1%,107%,103%,93%,90.7,100%,74.2%
COc1ccc(C2(O)CCCCC2)cc1,107%,105,101%,97%,113%,115%,100%,86.9,96.1%,97.5%
Nc1ccc(N=Nc2ccc(O)cc2)c(N)n1,97.1%,67.6,72.8%,34.7%,93.7%,26.3%,39.1%,–,37.4%,46.1%
Cc1c(C(=O)O)c(=O)n(-c2ccccc2)n1C,116%,103,105%,89.6%,123%,109%,98.3%,–,108%,113%
COc1cc(C(N)=O)cc(OC)c1OC,114%,102,96.1%,82.5%,111%,105%,91%,–,103%,84.5%
O=[N+]([O-])c1ccc(S(=O)(=O)NN=C2CCCCC2)cc1,147%,104,103%,67.8%,128%,100%,92.5%,123,–,98.7%
NC(=O)NC(=O)c1ccc(Cl)cc1,92.2%,101,104%,77%,100%,105%,94.1%,102,–,102%
O=C1c2ccccc2C(=O)N1OCc1ccccc1,96.7%,98.7,110%,79.1%,133%,101%,95.2%,134,97.3%,93.7%
NNc1ccccc1C(=O)O,102%,116,116%,87.9%,110%,98.9%,110%,98.1,–,107%
O=[N+]([O-])c1ccc(O)c(S(=O)(=O)O)c1,108%,105,90.2%,116%,121%,95.2%,95.9%,114,102%,98.4%
Cn1cnc2nc(Cl)nc(Cl)c21,-23.4% (active),104,22.4%,45.2%,4.15% (active),29.4%,-61.6% (active),62.6,–,35.8%
CC(=O)Nc1ccc(NC(C)=O)c2c1C(=O)c1ccccc1C2=O,103%,73.5,86.9%,59.5%,92.6%,78.8%,68.6%,91.1,–,105%
c1ncc2[nH]cnc2n1,84.6%,126,97.1%,83.5%,103%,95.1%,94.8%,79.1,88.7%,80.8%
Cc1ccc(Cl)cc1NC(=O)N(C)CCO,97.4%,116,105%,76%,126%,103%,–,111,98.7%,97.5%
NC(N)=Nc1cc2ccccc2c2ccccc12,108%,83.9,80.5%,57%,105%,72.3%,–,59.3,40.5%,41.6%
Cc1ccc(/C(C#N)=C/c2ccc3c(c2)OCO3)cc1,43.3%,87.3,90.6%,64.3%,80.8%,95.3%,53.6%,–,65.8%,63.6%
COc1ccccc1N=Nc1c(O)ccc2cc(S(=O)(=O)O)ccc12,96.4%,95.2,102%,84.7%,113%,98.1%,–,–,105%,104%
COc1cc2c(cc1O)CC[C@@H]1C2CC[C@@]2(C)C1CC[C@@H]2O (stereo partly specified),71.1%,37.9,53.2%,41.8%,63%,61.9%,33.7%,–,8.85% (active),31.8%
N#CC1(Nc2ccc3c4c(cccc24)CC3)CCCCC1,90.3%,102,92.7%,55.6%,102%,101%,74.8%,–,59%,70.1%
COc1cc(-c2ccc(NC(=O)NC3CC3)c(OC)c2)ccc1NC(=O)NC1CC1,96.3%,94.6,91.6%,46.5%,99.6%,63.8%,–,59.3,47.8%,38.1%

SMILES,growth (SK-MEL-2 melanoma),growth (EKVX NSCLC) [%],growth (SN12C renal),growth (UO-31 renal),growth (TK-10 renal),growth (ACHN renal),growth (CAKI-1 renal),growth (A498 renal) [%],growth (CCRF-CEM leukemia),growth (MOLT-4 leukemia)
C[N+](C)=c1ccc2nc3c(cc(Nc4ccccc4)c4ccccc43)oc-2c1,10.9%,90.2,79.9%,59.1%,106%,82.1%,–,51,57.8%,38%
COc1cccc(O)c1O,72.4%,99.6,74.5%,70.3%,91.2%,73.2%,–,–,63.8%,64.8%
O=[N+]([O-])c1ccc(N=Nc2ccc(O)c3ccccc23)cc1,43.2%,60,35.3%,24%,76.1%,47.3%,–,71.8,–,31.5%
CC1CCCC(CC(N)=O)CC1 (stereo unspecified),109%,107,107%,91%,94.2%,103%,93.4%,–,90.4%,101%
COc1cc(CN)ccc1O,-8.32% (active),71.3,81.7%,82.7%,88.4%,96%,–,128,93.1%,134%
CO[C@H]1C[C@@H]2CC[C@@H](C)[C@@](O)(O2)C(=O)C(=O)N2CCCC[C@H]2C(=O)O[C@H]([C@H](C)C[C@@H]2CC[C@@H](O)[C@H](OC)C2)CC(=O)[C@H](C)C=C(C)[C@@H](O)[C@@H](OC)C(=O)[C@H](C)C[C@H](C)/C=C/C=C/C=C1C,75.8%,36.5,74.2%,26.3%,71.7%,59.3%,52.2%,–,30.6%,37.4%
CC(=O)Nc1cccc(Cl)c1C,100%,101,99.7%,85.3%,95.5%,–,97.7%,93.3,–,–
Cc1nc2ccccc2c(C(=O)O)c1O,313%,103,98.3%,91.2%,113%,97.8%,–,117,121%,132%
Oc1ccccc1-c1nnco1,96.4%,107,83.2%,55%,95.4%,–,100%,75.9,89%,90.1%
S=c1[nH]ccn1-c1ccccc1Cl,118%,112,116%,94.2%,128%,101%,–,101,96.6%,97.4%
CCCNC(=O)c1ccc(S(N)(=O)=O)cc1,120%,112,107%,107%,119%,101%,110%,–,81.6%,109%
O=c1cc(-c2ccccc2)nc2cc(-c3ccco3)[nH]n12,102%,89.7,96%,74.6%,124%,91%,–,82.1,78.7%,87%
N#Cc1ccc(NC(=O)Nc2cccc(C#N)c2)cc1,97.3%,94.5,94%,75.6%,113%,92.5%,–,86,72.4%,78.7%
COc1cc2cc(OC(C)=O)c3cc4c(cc3c2c(OC)c1OC)OCO4,109%,95,101%,89%,101%,–,99%,92.5,2.13% (active),96.6%
N#CCCN(CCCN1CCOCC1)CN1C(=O)c2ccccc2C1=O,118%,107,108%,77.2%,103%,113%,98.6%,–,106%,90.9%
Nc1nc(N)c(N=Nc2ccc(C(=O)O)cc2)c(N)n1,97.1%,100,91.4%,53.6%,130%,103%,–,96.2,102%,102%
Clc1ccc(-c2n[nH]c3c2Cc2ccccc2-3)cc1Cl,99.6%,86.3,94.1%,72.4%,101%,100%,–,110,89.2%,91.4%
CCOc1ccc(/C=C/C(=O)c2ccccc2)cc1,91.9%,107,95.7%,84%,97.6%,108%,–,88.8,55.9%,77.6%
COc1cc(C2NC(=O)C(C#N)=C(Nc3cccc(C)c3)S2)ccc1O (stereo unspecified),123%,94.9,90.3%,94.8%,106%,101%,–,112,76%,93%
O=[N+]([O-])c1ccc(-c2ncc(-c3ccc(Br)cc3)o2)cc1,99.1%,101,103%,84.5%,108%,94.2%,–,68.4,92.6%,97.6%

SMILES,growth (SK-MEL-2 melanoma),growth (EKVX NSCLC) [%],growth (SN12C renal),growth (UO-31 renal),growth (TK-10 renal),growth (ACHN renal),growth (CAKI-1 renal),growth (A498 renal) [%],growth (CCRF-CEM leukemia),growth (MOLT-4 leukemia)
COc1ccccc1NC(=O)c1cc2cc(Br)ccc2cc1O,-31.5% (active),22.4,9.1% (active),-3.91% (active),39.8%,-6% (active),–,18.2,-4.98% (active),-0.261% (active)
c1ccc(Sc2ccccc2)cc1,97.5%,101,105%,87%,101%,108%,–,97.6,97.7%,87.4%
CCC1NC(=O)C(NC(=O)c2ncccc2O)C(C)OC(=O)C(c2ccccc2)NC(=O)C2CC(=O)CCN2C(=O)C(Cc2ccc(N(C)C)cc2)N(C)C(=O)C2CCCN2C1=O (stereo unspecified) (tested in a mixture with another compound) ({Picolinoyl(3-OH)}-T[Abu]P[ξNMePhe(4-NMe2)][ξPip(4-oxo)][Phg]; ester 1-C; configuration not given here),95.9%,41,75%,90.8%,91%,47.5%,50.8%,–,32%,42.2%
C#CCSc1nnnn1-c1ccc(Br)c(C)c1,86.9%,35.7,71.8%,-93.1% (active),111%,92.5%,–,124,87.5%,88.4%
C#Cc1cccc(NC(=O)c2ccc(Cl)cc2Cl)c1,98.6%,91.3,95.7%,91.7%,106%,93.5%,–,102,88.2%,–
O=C(CS)Nc1ccc2ccccc2c1,116%,119,101%,88.7%,128%,93.6%,–,98.8,81.1%,84.5%
Cc1ccc(C(=O)N/N=C/c2ccc3c(c2)OCO3)cc1,90.4%,101,96%,78.2%,98%,–,93.3%,96.6,84.8%,–
CN(C)CCN(Cc1ccccc1)c1ccccc1,124%,110,97.5%,107%,110%,–,77.2%,99,123%,90.5%
C=CCNC(=O)c1ccc(OC)cc1,97.6%,109,99.1%,74.7%,120%,106%,–,133,98.4%,102%
Cc1cc(Cc2cc(C)c(N)cc2N)c(N)cc1N,96.7%,109,88.3%,77.2%,146%,98.8%,–,98.8,96.8%,73.2%
CN(C)c1ccc2oc(=O)c3ccccc3c2c1,106%,50.4,89.2%,81%,107%,103%,98.4%,–,110%,131%
COc1cc2c3c(n(C)c(=O)c2cc1OC)-c1cc2c(cc1C3=O)OCO2,113%,94.2,87%,32.6%,101%,–,24.3%,75.5,29.5%,18.3%
C/C(=N/NC(N)=O)c1ccco1,108%,100,110%,95.8%,–,102%,102%,111,106%,89.9%
Oc1ccc(N=Nc2ccc(Br)cc2)c(O)c1,-5.42% (active),47.4,54.1%,30.3%,39.2%,–,3.01% (active),23.5,-20% (active),21.2%
CC(=O)/C(Cc1ccccc1)=N/O,99.7%,92.4,105%,96.2%,–,98.6%,100%,75.6,99%,85%
CCCC(=O)c1cc(C)ccc1OC,103%,117,94.5%,–,104%,103%,104%,119,96.5%,–
CCOC(=O)c1coc(C(=O)OCC)c1C(=O)OCC,126%,100,112%,96.5%,118%,–,102%,92.2,112%,98.6%
CCOC(=O)Nc1cc2c(c(N)n1)N=C(c1ccccc1)CO2,19.1%,33.4,29.3%,21.3%,53.3%,–,24.2%,52,13.5%,15.7%
Oc1ccc(Cc2ccccc2)c2cccnc12,12.1%,28.3,20.5%,-14.4% (active),9.22% (active),–,-6.16% (active),–,1.19% (active),3.7% (active)
CCOC(=O)c1[nH]c(C)c(C(C)=O)c1C,122%,100,90.8%,79.3%,98.4%,–,87.3%,91,91.6%,59.1%
